The results in this text go back to PubChem BioAssay (NCATS).

In one experiment the test system is TAB113. The experiment is described as follows: qHTS profiling for inhibitors of Plasmodium falciparum proliferation (AID 504749). Further: potency means the concentration at half of the fitted maximal effect. The following applies: P. falciparum in erythrocytes, SYBR Green DNA, 72 h; series mostly up to 28.7 µM. Summed up: (§1)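 Readout was DNA-dye fluorescence from lysed cultures, ex 485/em 535 nm. Parasitized red cells had grown 72 h with compound; data scaled between 0.29 uM artemisinin and DMSO wells and corrected using vehicle-only plates.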

The subject of the next experiment is TAB165. The experiment is described as above. The following applies: P. falciparum in erythrocytes, SYBR Green DNA, 72 h; series mostly up to 28.7 µM. A digest of the protocol:
as §1

Another experiment has as its system W2. The experiment is described as above. The following applies: P. falciparum in erythrocytes, SYBR Green DNA, 72 h; series mostly up to 28.7 µM. A digest of the protocol: as §1
The next experiment has as its system CRL-7250. The experiment is described as follows: Cytotoxic Profiling of Annotated Libraries Using Quantitative High-Throughput Screening (AID 1296008). Further: potency means the concentration at half of the fitted maximal effect. On max response: on the % scale 0 is the no-effect control and ±100 the full control effect. The following applies: Five cell lines viability, CellTiter-Glo ATP luminescence, 48-72 h; max response: active compounds read low. A digest of the protocol:
(§2)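 Cells exposed to compounds for 48 or 72 hr at 37 degrees Celsius. Viability read as ATP-coupled luminescence with CellTiter-Glo after 10 min at room temperature.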

Another experiment relates to HEK293. The experiment is described as above. The following applies: Five cell lines viability, CellTiter-Glo ATP luminescence, 48-72 h; max response: active compounds read low. Summed up:
as §2

Experiment [1] relates to HaCat. Described as above. The following applies: Five cell lines viability, CellTiter-Glo ATP luminescence, 48-72 h; max response: active compounds read low. Summed up:
as §2

The next experiment relates to KB-3-1. The description is as above. The following applies: Five cell lines viability, CellTiter-Glo ATP luminescence, 48-72 h; max response: active compounds read low. A digest of the protocol:
as §2

The subject of another experiment is NIH3T3. The experiment is described as above. The following applies: Five cell lines viability, CellTiter-Glo ATP luminescence, 48-72 h; max response: active compounds read low. A digest of the protocol:
as §2

For experiment [2], the system named is HACAT. The experiment is described as follows: qHTS assay to identify novel small-molecules to repurpose for Merkel cell carcinoma treatment (AID 1296009). The following applies: MCC and control cell lines, CellTiter-Glo viability, 72 h; at 44.8 µM (top of the series) unless noted. A digest of the protocol:
(§3)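 Cells were incubated with compound for 72 hr at 37 degree celsius before CellTiter-Glo addition. Luminescence was normalized with no-cell wells as full cytotoxicity and DMSO as baseline.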

Another experiment has as its system HEK293T. The experiment is described as above. The following applies: MCC and control cell lines, CellTiter-Glo viability, 72 h; at 44.8 µM (top of the series) unless noted. A digest of the protocol: as §3

Each structure is given as a SMILES string. Results filed as inconclusive are left out. Values without a mark were called inactive. The source made the active and inactive calls. The call rests on the fitted dose curve; in most records, active means well fitted inhibition curve with a large enough effect; inconclusive means small, poorly fitted or top-dose-only effect; inactive means flat fitted curve, though single readings scatter.
Further: nearly all actives have a fitted effect of over 60% in size.

As to `CCN(Cc1ccncc1)C(=O)C(CO)c1ccccc1` (stereo not given), the Potency entry in the experiment with TAB113, in the experiment with TAB165 and in the experiment on W2 was “inactive” in each case. For the same compound, the max response was -20.8% in the experiment with CRL-7250, -10.1% with HEK293, 6.96% in the experiment with KB-3-1 and -10.9% with NIH3T3. Moreover, the compound was classed as inactive in the experiment on HaCat [1] and with HACAT [2].
On to `CO[C@@]1(NC(=O)CSCC#N)C(=O)N2C(C(=O)O)=C(CSc3nnnn3C)CS[C@@H]21`, for which the max response is 2.03% with CRL-7250, -2.42% with HEK293, 1.86% with KB-3-1 and -0.696% with NIH3T3. Moreover, the compound was called inactive in the experiment on HaCat [1] and with HACAT [2].
With `Cc1cc(C)c(/C=C2\C(=O)Nc3ccccc32)[nH]1`, the Potency entry with TAB113, in the experiment on TAB165 and with W2 was “inactive” in each case. The max response in the experiment with CRL-7250 was -6.15%; in the experiment with HaCat [1], -11.3%; in the experiment on KB-3-1 it was -3.51%; in the experiment on NIH3T3, -17.1%. Further, the compound was classed as inactive in the experiment on HEK293 and with HEK293T.
`Cc1ccc(Cl)c(Nc2ccccc2C(=O)O)c1Cl`: the Potency entry with TAB113, in the experiment on TAB165 and with W2 was “inactive” in each case. Further, the max response with CRL-7250 is 2.33%; in the experiment on HaCat [1], -3.9%; in the experiment with KB-3-1 it was -10.1%; in the experiment on NIH3T3 it was 3.05%. For the same compound, the compound was classed as inactive in the experiment on HEK293 and in the experiment on HEK293T.
As for `NCCCNCCSP(=O)(O)O`, the Potency entry in the experiment with TAB113, in the experiment with TAB165 and in the experiment with W2 was “inactive” each time. In addition, the call in the experiment with CRL-7250, with HaCat [1] and in the experiment with NIH3T3 was inactive. Moreover, the max response with HEK293 was -18.5%; with KB-3-1, -4.63%. The outcome in the experiment on HACAT [2] was “inactive [at 9.27 µM]”.
Take `CCN1CCc2nc(N)oc2CC1`: the Potency entry with TAB113, with TAB165 and in the experiment with W2 was “inactive” in each case. Also, the max response is 2.68% in the experiment on CRL-7250, 2.16% in the experiment with KB-3-1 and -2.66% with NIH3T3. The call with HEK293, with HaCat [1], with HACAT [2] and in the experiment with HEK293T was inactive.
With `CN(C)C(=O)Oc1cccc([N+](C)(C)C)c1`, the Potency result with TAB113, in the experiment on TAB165 and with W2 was “inactive” in each case. Moreover, the compound was classed as inactive in the experiment with CRL-7250, in the experiment on HEK293, in the experiment on HaCat [1], in the experiment on HACAT [2] and in the experiment with HEK293T. Also, the max response in the experiment on KB-3-1 is 3.68%; in the experiment on NIH3T3 it was 1.77%.
With `CN(C)CCOC(=O)COc1ccc(Cl)cc1`, the Potency entry in the experiment with TAB113, in the experiment on TAB165 and with W2 was “inactive” in each case. Further, the max response in the experiment on CRL-7250 was -13.3%; with HEK293, 2.83%; in the experiment with KB-3-1 it was -1.09%; in the experiment on NIH3T3, 0.547%. Moreover, the compound was called inactive in the experiment with HaCat [1] and in the experiment on HACAT [2].
For the compound `CC(C)(C)NCC(O)c1cc(O)cc(O)c1` (stereo not given), the max response was -15.1% with CRL-7250; -2.84% with HEK293; 4.23% in the experiment with HaCat [1]; -2.33% in the experiment on KB-3-1; 3.49% in the experiment on NIH3T3.
In the case of `CN1C(=O)CC[C@H]1c1cccnc1`, the max response was -11.6% in the experiment on CRL-7250, -8.79% in the experiment on HEK293, 0.0726% in the experiment with KB-3-1 and -5.17% with NIH3T3. For the same compound, the call in the experiment on HaCat [1] and in the experiment with HACAT [2] was inactive.
In the case of `CC(=O)Nc1nnc(S(N)(=O)=O)s1`, the Potency entry in the experiment with TAB113, in the experiment with TAB165 and with W2 was “inactive” each time. Besides, the outcome in the experiment with CRL-7250 and in the experiment with NIH3T3 was inactive. Moreover, the max response in the experiment on HEK293 is 3.96%; with HaCat [1], 4.4%; in the experiment on KB-3-1, 1.55%.
With `CCCOc1ccccc1-c1nc2n[nH]nc2c(=O)[nH]1`, the Potency entry in the experiment with TAB113 and with TAB165 was “inactive” in each case. In addition, the max response in the experiment on CRL-7250 was -0.525%; in the experiment on HEK293, 2.92%; in the experiment with KB-3-1, -27%; in the experiment on NIH3T3, -1.31%. In addition, the call in the experiment on HaCat [1] and in the experiment with HACAT [2] was inactive.
With `Cc1scc2c1N(C(=O)CN1CCN(C)CC1)c1ccccc1NC2=O`, the Potency result with TAB113 and in the experiment with W2 was “inactive” in each case. For the same compound, the max response is -1.88% with CRL-7250, -0.369% in the experiment on HEK293, 6.97% in the experiment on KB-3-1 and -7.24% in the experiment with NIH3T3. The result in the experiment on HaCat [1] and with HACAT [2] was inactive.
As for `CCCCNc1ccc(C(=O)OCCN(C)C)cc1`, the Potency entry with TAB113, in the experiment with TAB165 and in the experiment with W2 was “inactive” in each case. For the same compound, the max response with CRL-7250 is 3.25%; in the experiment on HEK293, -4%; in the experiment on HaCat [1], -3.56%; with KB-3-1, 0.24%. Besides, the compound was classed as inactive with NIH3T3.
With `Nc1c2c(nc3ccccc13)CCCC2O` (stereo not given), the Potency entry in the experiment on TAB113, in the experiment on TAB165 and with W2 was “inactive” each time. The results for the max response with CRL-7250, in the experiment with KB-3-1 and in the experiment on NIH3T3 were -0.206%, -6.2% and 4.53%, respectively. Also, the result in the experiment on HEK293, in the experiment with HaCat [1], in the experiment with HACAT [2] and in the experiment on HEK293T was inactive.
As for `NC/C=C/C(=O)O`, the Potency result with TAB113, in the experiment on TAB165 and in the experiment on W2 was “inactive” throughout. Also, the results for the max response in the experiment with CRL-7250, in the experiment with KB-3-1 and with NIH3T3 were -5.1%, 3.52% and -7.89%, respectively. The compound was classed as inactive in the experiment on HEK293, with HaCat [1], with HACAT [2] and in the experiment on HEK293T.
As to `NC(N)=NC(=O)Cc1c(Cl)cccc1Cl`, the Potency result in the experiment with TAB113 is “inactive”. In addition, the Potency in the experiment with W2 is 6.75 µM (active); with HEK293, 8.41 µM (active). Besides, the max response with CRL-7250 is -2.41%; with HaCat [1], -14.8%; with KB-3-1, 6.63%; in the experiment on NIH3T3 it was 3.43%.
With `Cc1nc2c([nH]1)c(=O)n(C)c(=O)n2Cc1ccco1`, the Potency result in the experiment on TAB113, in the experiment with TAB165 and in the experiment on W2 was “inactive” in each case. The max response with CRL-7250 was 0.6%; in the experiment on HEK293, 4.2%; with NIH3T3, -4.53%. Further, the compound was classed as inactive in the experiment with HaCat [1] and with HACAT [2].
Turning to `C[n+]1cc2c3c(ccc2c2ccc4cc5c(cc4c21)OCO5)OCO3`, the Potency result in the experiment with TAB165 is “inactive”. Also, the Potency is 1.84 µM (active) with CRL-7250, 1.16 µM (active) in the experiment on HEK293, 2.59 µM (active) with HaCat [1] and 4.61 µM (active) in the experiment with NIH3T3. Moreover, in the experiment on KB-3-1, the max response was -95.7%.
